Screening data (PubChem BioAssay)
Cardiac RTF inh – cardiac RTF calcium desensitization. P19429+P45379. inhibition, % at 7.15 µM. AID 493244. hit rate 0.12% among 340,000. IANBD-labeled cardiac RTF, Ca2+ fluorescence;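 active = inhibition above the mean inhibition of all tested compounds plus 3 SD, cut at about 17% in these data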;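 note: assay run at fixed EC70 calcium of 1.6 mM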
eLon inh – inhibitors of E. coli Lon protease; P0A9M0; purified E. coli Lon protease, fluorescence polarization; inhibition, % at 7.94 µM; hit rate 0.42% among 360,000; AID 602123; in the data active = inhibition above about 13%, passing the limit was not always enough;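 note: 0% = enzyme with probe and DMSO and 100% = no enzyme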
LANA DNA inh – KSHV C-LANA DNA binding inhibition. MBP-C-LANA/FAM-LBS DNA binding, fluorescence polarization. inhibition, % at 9 µM. hit rate 0.078% among 340,000. AID 504423;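 active = highest replicate inhibition at or above 60% at 9 µM, even if other replicates fall short; inactive = all replicates below 60% inhibition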;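 note: 0% = neutral control wells and 100% = 4 µM acridine orange control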
RTF Ca sens act – increases calcium sensitivity of human cardiac regulated thin filaments | P19429+P45379 | IANBD-labeled TnC RTF fluorescence at EC20 calcium; 0% EC20 calcium, 100% full calcium | activation, % at 7.2 µM | hit rate 0.24% among 340,000 | AID 493008;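 active = activation above the mean over all tested compounds plus 3 SD, cut at about 30% in these data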;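 note: rise in fluorescence read as greater calcium sensitivity of cardiac thin filaments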
Keap1-Nrf2 PPI – inhibitors of human Keap1-Nrf2 protein-protein interaction. Q14145. Keap1 Kelch-Nrf2 peptide fluorescence polarization, 1536-well. inhibition, % at 9.4 µM. hit rate 0.15% among 340,000. AID 504523; in the data active = inhibition above about 12%;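 note: human Keap1 Kelch domain with fluorescein labeled Nrf2 9mer peptide probe; 0% = neutral control wells and 100% = peptide positive control; higher means more block of Keap1 binding to Nrf2 peptide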
Target sequence (Q14145 whole entry, looked up, the tested form may be a part): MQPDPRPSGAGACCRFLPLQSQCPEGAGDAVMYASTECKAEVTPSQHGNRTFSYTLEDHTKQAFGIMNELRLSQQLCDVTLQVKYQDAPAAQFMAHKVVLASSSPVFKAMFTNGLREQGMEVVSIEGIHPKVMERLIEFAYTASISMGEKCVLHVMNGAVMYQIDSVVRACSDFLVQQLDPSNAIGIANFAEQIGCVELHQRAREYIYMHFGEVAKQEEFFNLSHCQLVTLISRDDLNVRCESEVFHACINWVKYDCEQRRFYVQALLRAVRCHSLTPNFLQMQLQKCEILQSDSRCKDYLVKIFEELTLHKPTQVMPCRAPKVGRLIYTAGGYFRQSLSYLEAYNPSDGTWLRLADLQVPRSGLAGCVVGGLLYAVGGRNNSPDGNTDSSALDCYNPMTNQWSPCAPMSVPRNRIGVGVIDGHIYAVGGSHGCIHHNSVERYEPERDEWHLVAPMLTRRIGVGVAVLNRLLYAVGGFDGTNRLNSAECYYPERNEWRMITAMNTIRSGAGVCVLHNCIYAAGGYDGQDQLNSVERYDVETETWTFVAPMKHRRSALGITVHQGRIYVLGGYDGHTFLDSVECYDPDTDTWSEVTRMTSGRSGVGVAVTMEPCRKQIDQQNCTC
Starred values were filed as active, the others as inactive; ! = not active in a repeat. Most compounds without a hit are left out; they make up all but 0.82% or so of the library.

What do the screens show for `CCOC(=O)[C@]12Cc3c(cc(OC)c(OC)c3OC)[C@H]1N(C(C)C)C(=O)c1ccccc12`?
eLon inh: -1.9

How did CN(C)[C@@H]1C(=O)C(C(N)=O)=C(O)[C@@]2(O)C(=O)C3=C(O)c4c(O)cccc4[C@@](C)(O)[C@H]3[C@H](O)[C@@H]12 do in these assays?
Cardiac RTF inh: 20.4*!; eLon inh: 37.2; LANA DNA inh: 124.0*; RTF Ca sens act: -17.7; Keap1-Nrf2 PPI: -2.1

Results for C[C@@H]1CN([C@H](C)CO)C(=O)CCCn2cc(nn2)CO[C@H]1CN(C)C(=O)Oc1ccc2ccccc2c1 ?
eLon inh: 4.8

How did O=C(O)COc1cc(Cl)c(Cl)cc1Cl do in these assays?
eLon inh: -7.5

How did CN1C(=O)C(=Cc2ccc(N3CCCCC3)o2)C(=O)N(C)C1=S do in these assays?
Cardiac RTF inh: -7.4; eLon inh: -213.5; LANA DNA inh: -1.2; RTF Ca sens act: 13.5; Keap1-Nrf2 PPI: -5.5

What do the screens show for `Cn1ncc(Cl)c1C(=O)N1CCC2(CC1)OCCO2`?
Cardiac RTF inh: 0.7; eLon inh: -10.3; LANA DNA inh: -1.0; RTF Ca sens act: 0.2; Keap1-Nrf2 PPI: 2.4

How did C=CCN1C(=O)/C(=C/c2ccc(N3CCOCC3)o2)C(=O)NC1=S do in these assays?
Cardiac RTF inh: -35.3; eLon inh: -143.7; LANA DNA inh: -25.8; RTF Ca sens act: 66.5*; Keap1-Nrf2 PPI: -53.2

Results for COc1ccc(-n2c(O)c(/C=C/C=Nc3ccccc3)c(=O)[nH]c2=O)cc1 ?
Cardiac RTF inh: -223.2; eLon inh: inactive; LANA DNA inh: -70.4; RTF Ca sens act: 202.4*; Keap1-Nrf2 PPI: -248.8

Results for CCn1c(O)c(C=Nc2ccc(N3CCOCC3)cc2)c(=O)n(CC)c1=S ?
Cardiac RTF inh: -11.9; eLon inh: -31.6; LANA DNA inh: 5.2; RTF Ca sens act: 130.5*; Keap1-Nrf2 PPI: -5.6

How did CC(=O)c1ccc(OCC(=O)N2CCCC(N(C)Cc3ccccc3)C2)cc1 (stereo not given) do in these assays?
Cardiac RTF inh: 5.7; eLon inh: -3.1; LANA DNA inh: 1.6; RTF Ca sens act: 0.7; Keap1-Nrf2 PPI: 3.3

What do the screens show for `O=C1NCN(c2ccccc2)C12CCN(C(c1cccs1)c1nnnn1Cc1ccccc1)CC2` (stereo not given)?
eLon inh: -2.4

How did CCOc1ccc(C(C)=O)cc1Cn1ccsc1=N do in these assays?
Cardiac RTF inh: -14.5; eLon inh: 7.2; LANA DNA inh: -5.0; RTF Ca sens act: 2.6; Keap1-Nrf2 PPI: 1.3

What do the screens show for `CCN(CC)c1ccc(/C=C2\C(=O)NC(=S)N(C)C2=O)o1`?
Cardiac RTF inh: -77.8; eLon inh: inactive; LANA DNA inh: -5.4; RTF Ca sens act: 53.4*; Keap1-Nrf2 PPI: -19.4

What do the screens show for `CCN1/C(=C\C=C\C2=[N+](CC)c3ccccc3C2(C)C)C(C)(C)c2ccccc21`?
Cardiac RTF inh: inactive; eLon inh: active; LANA DNA inh: -43.5; RTF Ca sens act: 895.5*; Keap1-Nrf2 PPI: -372.2

How did COc1cc(CNCCc2ccc3c(c2)OCO3)ccc1O do in these assays?
Cardiac RTF inh: -4.5; eLon inh: -6.3; LANA DNA inh: -1.0; RTF Ca sens act: 0.5; Keap1-Nrf2 PPI: -6.8

What do the screens show for `C[C@]12CCC(=O)C=C1C=CC1C2CC[C@@]2(C)C1CC[C@@H]2O` (stereo not given in full)?
Cardiac RTF inh: 2.0; eLon inh: -10.4; LANA DNA inh: -2.9; RTF Ca sens act: 10.7; Keap1-Nrf2 PPI: 1.3

How did O=c1[nH]c(=O)n(C2CCCCC2)c(O)c1C=Nc1ccc(N2CCOCC2)cc1 do in these assays?
Cardiac RTF inh: -7.3; eLon inh: -2.4; LANA DNA inh: 197.5*; RTF Ca sens act: 7.5; Keap1-Nrf2 PPI: -2.1

How did COc1cc2c(C(=O)N3CCN(C)CC3)c(C)n(C)c2cc1Br do in these assays?
Cardiac RTF inh: -5.7; eLon inh: 19.6*; LANA DNA inh: 8.0; RTF Ca sens act: -2.7; Keap1-Nrf2 PPI: 1.0

How did CCCc1nc2ccccc2c(=O)n1-c1ccc(OC)cc1 do in these assays?
Cardiac RTF inh: -4.6; eLon inh: 3.4; LANA DNA inh: -0.1; RTF Ca sens act: 10.4; Keap1-Nrf2 PPI: -0.4

How did CS(=O)(=O)c1ccc(C2=C(CNC(=O)c3cccnc3)[C@H]3CC[C@@H](C2)N3Cc2ccco2)cc1 do in these assays?
eLon inh: 1.7

How did Cc1cc(Cl)ccc1OC(C)C(=O)O (stereo not given) do in these assays?
Cardiac RTF inh: 20.1*; eLon inh: -14.8; LANA DNA inh: 3.1; RTF Ca sens act: 4.8; Keap1-Nrf2 PPI: 1.5

What do the screens show for `Cn1cc(C=C(C#N)C#N)c2ccccc21`?
Cardiac RTF inh: -44.5; eLon inh: -37.0; LANA DNA inh: 56.5; RTF Ca sens act: 28.5; Keap1-Nrf2 PPI: 53.4*

How did Cc1ccc(-n2c(O)c(/C=C/C=Nc3ccccc3)c(=O)[nH]c2=O)cc1 do in these assays?
Cardiac RTF inh: -39.4; eLon inh: -268.8; LANA DNA inh: -7.7; RTF Ca sens act: 38.7*; Keap1-Nrf2 PPI: -17.6

How did O=c1[nH]c(=O)n(-c2ccccc2)c(O)c1/C=C/C=Nc1ccccc1 do in these assays?
Cardiac RTF inh: -70.9; eLon inh: inactive; LANA DNA inh: -26.1; RTF Ca sens act: 78.5*; Keap1-Nrf2 PPI: -108.2

How did COc1ccc(N2C(=O)NC(=O)/C(=C\c3cn(C)c4ccccc34)C2=O)cc1 do in these assays?
Cardiac RTF inh: -474.9; eLon inh: -97.6; LANA DNA inh: 35.2; RTF Ca sens act: 523.3*; Keap1-Nrf2 PPI: 3.7

Results for C=CCn1c(O)c(/C=C/C=Nc2ccccc2)c(=O)[nH]c1=O ?
Cardiac RTF inh: -4.3; eLon inh: -269.9; LANA DNA inh: 2.4; RTF Ca sens act: 1.6; Keap1-Nrf2 PPI: 3.2

How did COc1ccc(CN2Cc3cc(N4CCOCC4)ccc3-n3nncc3C2)cc1 do in these assays?
eLon inh: 0.9

Results for COC(=O)C1=COC(C)C2CN3CCc4c([nH]c5cc(OC)ccc45)C3CC12 (stereo not given) ?
eLon inh: 14.0

Results for COc1ccc(CN2Cc3cc(-c4ccc(OC)cc4)ccc3-n3nncc3C2)cc1 ?
eLon inh: 3.8

Results for O=C1NC(=O)C(=Cc2ccc(N3CCOCC3)o2)C(=O)N1 ?
Cardiac RTF inh: -64.2; eLon inh: -342.3; LANA DNA inh: -40.4; RTF Ca sens act: 46.9*; Keap1-Nrf2 PPI: -170.7
